Structures are written as SMILES. Values joined by “and” are separate entries in the source; they are usually repeats but may differ in a detail not shown here. Equal entries are not always repeated. Results filed as inconclusive are left out. Values without a mark were called inactive. Active and inactive are the calls of the source. Unless noted, calls follow the shape of the dose curve; as a rule, active = well fitted curve in the direction sought with a large enough effect; inconclusive = small, poorly fitted or top-dose-only effect, or another doubt; inactive = no such curve, though single readings can be large; an effect the other way counts as inactive or inconclusive.

For 14 compounds, Potency and activity change, negative = viability loss results are on record in PubChem BioAssay (NCATS).

The target of test [1] is Cytochrome P450 2D6 (Homo sapiens) (UniProt P10635). The experiment in a line: Cytochrome P450 family 2 subfamily D member 6 (CYP2D6) small molecule antagonists: luciferase biochemical (cell-free) qHTS assay (AID 1645840; active = well fitted curve in the direction sought with a large enough effect in the repeat runs; an effect the other way counts as inactive or inconclusive; also: nearly all actives have a fitted effect of over 55% in size; also: potency is read from the fitted curve at half-maximal effect). The following applies: P450-Glo CYP2D6 enzyme, luciferin luminescence, 1 h; series mostly up to 57.4 µM. In a few lines: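 P450-Glo CYP2D6 system: proluciferin substrate converted by enzyme to luciferin, read by luminescence proportional to activity. Enzyme-substrate mix with compound 10 min at room temperature, then NADPH regeneration 1 h before detection reagent.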
Cytochrome P450 2D6 (Homo sapiens), sequence (P10635 whole entry, looked up): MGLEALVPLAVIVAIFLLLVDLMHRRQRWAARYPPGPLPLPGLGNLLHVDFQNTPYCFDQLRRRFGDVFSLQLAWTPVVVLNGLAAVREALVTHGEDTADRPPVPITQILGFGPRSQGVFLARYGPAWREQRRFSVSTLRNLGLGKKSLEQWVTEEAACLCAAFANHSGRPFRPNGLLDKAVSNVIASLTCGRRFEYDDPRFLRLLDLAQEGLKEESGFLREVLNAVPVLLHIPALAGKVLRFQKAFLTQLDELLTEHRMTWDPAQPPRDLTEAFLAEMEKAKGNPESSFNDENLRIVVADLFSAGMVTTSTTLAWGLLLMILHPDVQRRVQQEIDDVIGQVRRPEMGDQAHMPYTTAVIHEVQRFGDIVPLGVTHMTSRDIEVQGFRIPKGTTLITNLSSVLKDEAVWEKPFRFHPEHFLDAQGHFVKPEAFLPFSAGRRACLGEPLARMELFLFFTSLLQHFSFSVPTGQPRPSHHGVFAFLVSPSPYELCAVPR

A short description of test [2]: Primary qHTS for inhibitors of nuclear receptor binding SET domain protein 2 (NSD2) in an isogenic RCH-ACV NSD2 p.E1099K mutant (9B) (AID 1645876). Also: nearly all actives have a fitted effect of over 70% in size. Also: potency is read from the fitted curve at half-maximal effect. As to activity change, negative = viability loss: % is scaled to controls: 0 for no effect and ±100 for the full control effect. Particulars: RCH-ACV NSD2 E1099K (9B) viability, CellTiter-Glo, 72 h; series mostly up to 44.9 µM.
Test [3] in a line: Primary qHTS for inhibitors of nuclear receptor binding SET domain protein 2 (NSD2) in an RCH-ACV wild type WT cells (2C) (AID 1645877). Also: nearly all actives have a fitted effect of over 70% in size. Also: potency is read from the fitted curve at half-maximal effect. Particulars: RCH-ACV (leukaemia line) NSD2 WT (2C) viability, CellTiter-Glo, 72 h; series mostly up to 44.9 µM. (In general: Quantitative high-throughput screening tests each substance at several concentrations.)
Test [4] has as its target Cytochrome P450 2C9 (Homo sapiens) (UniProt P11712). The experiment in a line: Cytochrome P450 family 2 subfamily C member 9 (CYP2C9) small molecule antagonists: luciferase biochemical (cell-free) qHTS assay (AID 1645842; active = well fitted curve in the direction sought with a large enough effect in the repeat runs; an effect the other way counts as inactive or inconclusive; also: nearly all actives have a fitted effect of over 55% in size; also: potency is read from the fitted curve at half-maximal effect). The following applies: P450-Glo CYP2C9 enzyme assay, luciferin luminescence; series mostly up to 57.4 µM. The method in brief:
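P450-Glo CYP2C9 system: proluciferin substrate with enzyme in mix containing 0.4% BSA, 10 min at room temperature, then NADPH regeneration solution added and incubated 1 h at 37C. Detection reagent stopped reaction; luminescence read after 20 min as RLU.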

Test [5] has as its target N-terminal Xaa-Pro-Lys N-methyltransferase 1 (Homo sapiens) (UniProt Q9BV86). The experiment in a line: Confirmatory qHTS for Inhibitors of N-terminal methyltransferase 1 (NTMT1): MTaseGlo Assay (AID 1645874).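 Also: luminescence from SAH made as NTMT1 methylates SPKRIA peptide using SAM; 0% = DMSO control and -100% = no-enzyme control; nearly all actives have a fitted effect of over 65% in size.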 The following applies: NTMT1 enzyme, MTase-Glo SAH luminescence; series mostly up to 100 µM. In a few lines: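 SPKRIA peptide at 1 uM was methylated by 125 nM NTMT1 using 100 uM SAM over 30 min at room temperature, following a 15 min compound preincubation. Product SAH was detected luminescently.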

Test [6] deals with Cytochrome P450 3A4 (Homo sapiens) (UniProt P08684). The experiment in a line: Cytochrome P450 family 3 subfamily A member 4 (CYP3A4) small molecule antagonists: luciferase qHTS assay (AID 1645841; active = well fitted curve in the direction sought with a large enough effect in the repeat runs; an effect the other way counts as inactive or inconclusive; also: nearly all actives have a fitted effect of over 45% in size). Particulars: P450-Glo CYP3A4 enzyme assay, luciferin luminescence; series mostly up to 57.4 µM. The method in brief:
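P450-Glo CYP3A4 enzyme with proluciferin substrate was preincubated with DMSO-dissolved compounds for 10 min at room temperature. NADPH regeneration solution started a 1 h reaction. Detection reagent stopped it, and luminescence was read after 20 min.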

Cytochrome P450 2C9 (Homo sapiens), sequence (P11712 whole entry, looked up): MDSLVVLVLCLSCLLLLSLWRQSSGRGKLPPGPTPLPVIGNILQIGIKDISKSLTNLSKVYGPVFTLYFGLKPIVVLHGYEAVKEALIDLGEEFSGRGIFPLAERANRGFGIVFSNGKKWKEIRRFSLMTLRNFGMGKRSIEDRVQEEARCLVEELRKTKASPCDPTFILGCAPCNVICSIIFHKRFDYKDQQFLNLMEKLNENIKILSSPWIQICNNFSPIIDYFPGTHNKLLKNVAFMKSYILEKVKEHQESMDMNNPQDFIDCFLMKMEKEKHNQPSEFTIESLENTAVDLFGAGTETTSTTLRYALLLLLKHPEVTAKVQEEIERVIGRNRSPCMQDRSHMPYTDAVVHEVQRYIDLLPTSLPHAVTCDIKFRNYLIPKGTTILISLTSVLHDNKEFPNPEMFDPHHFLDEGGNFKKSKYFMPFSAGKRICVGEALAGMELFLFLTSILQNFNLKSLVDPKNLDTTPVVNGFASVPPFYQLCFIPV
Cytochrome P450 3A4 (Homo sapiens), sequence (P08684 whole entry, looked up): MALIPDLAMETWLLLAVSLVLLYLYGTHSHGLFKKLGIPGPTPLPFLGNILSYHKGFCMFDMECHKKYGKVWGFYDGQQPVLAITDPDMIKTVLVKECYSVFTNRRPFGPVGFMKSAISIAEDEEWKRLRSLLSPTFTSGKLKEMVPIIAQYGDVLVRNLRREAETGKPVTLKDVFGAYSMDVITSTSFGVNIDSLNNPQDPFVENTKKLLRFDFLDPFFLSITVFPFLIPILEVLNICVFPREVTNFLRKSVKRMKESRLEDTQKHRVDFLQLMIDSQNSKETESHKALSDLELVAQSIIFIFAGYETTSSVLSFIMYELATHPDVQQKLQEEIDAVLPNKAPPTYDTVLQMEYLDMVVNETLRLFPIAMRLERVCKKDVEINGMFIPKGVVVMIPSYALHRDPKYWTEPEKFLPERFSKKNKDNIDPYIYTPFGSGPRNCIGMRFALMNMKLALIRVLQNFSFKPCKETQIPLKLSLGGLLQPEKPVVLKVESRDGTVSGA
N-terminal Xaa-Pro-Lys N-methyltransferase 1 (Homo sapiens), sequence (Q9BV86 whole entry, looked up): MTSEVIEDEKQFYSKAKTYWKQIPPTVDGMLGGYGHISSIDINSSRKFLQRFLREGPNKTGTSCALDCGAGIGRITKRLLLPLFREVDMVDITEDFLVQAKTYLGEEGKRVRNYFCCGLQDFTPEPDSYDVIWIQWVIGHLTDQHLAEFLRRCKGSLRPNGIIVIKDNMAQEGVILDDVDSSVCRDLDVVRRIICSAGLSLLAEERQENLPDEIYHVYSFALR

Regarding `CC(=O)c1cnc2ccc(-c3cc(Cl)c(O)c(Cl)c3)nc2c1NC1CCC(CN(C)C)CC1` (configuration not stated), the Potency entry in test [1] was “inactive”. Besides, the Potency in test [2] was 30.3 nM (active) and 3.7 nM (active); in test [3] it was 38.2 nM (active) and 3.7 nM (active).

As to `O=S(=O)(Nc1ccc(C(O)(C(F)(F)F)C(F)(F)F)cc1)c1cccs1`, the Potency in test [4] was 1.9 µM (active).

As for `O=C(NCc1ccc(OC(F)(F)F)cc1)C1c2ccccc2C(=O)N1C1CCOCC1` (configuration not stated), the Potency in test [4] was 12 µM (active). Also, the Potency entry in test [2] and in test [3] was “inactive” each time.

Turning to `CC(C)(O)c1ccc2c(c1)C(=O)CC1[C@](C)(CO)CCC[C@]21C` (some centres not stated), the Potency entry in test [5], in test [2] and in test [3] was “inactive” throughout.

With `Cc1cccc(-c2[nH]c(CNc3ccccc3F)nc2-c2ccc3ncnn3c2)n1`, the Potency in test [4] was 21.3 µM (active).

`O=C(O)[C@H]1CCCC[C@H]1C(=O)N1CCc2ccccc2[C@H]1CN1C(=O)c2ccccc2C1=O`: the Potency entry in test [1] and in test [3] was “inactive” throughout.

`O=C(NC[C@H](O)CN1CCc2ccccc2C1)c1cc(NC2COC2)ncn1`: the Potency entry in test [6] and in test [2] was “inactive” in each case.

As to `COc1cc(N2CCC(N(C)C)CC2)ccc1Nc1ncc(Cl)c(Nc2ccccc2P(C)(C)=O)n1`, in test [1], the Potency entry is “inactive”. The Potency in test [2] was 2.3 µM (active) and 2.63 µM (active); in test [3], 3.25 µM (active) and 3.32 µM (active).

Regarding `Nc1nc(CC(=O)Nc2ccc(CCNCC(O)c3ccccc3)cc2)cs1` (configuration not stated), the Potency in test [1] is 0.477 µM (active). Moreover, the Potency result in test [2] and in test [3] was “inactive” in each case.

As to `O=C(O)c1ccc(CCCc2ccc(OCCc3ccc(F)cc3)cc2)o1`, in test [4], the Potency result was “inactive”.

As for `Cc1nn(C)c2c1C(c1ccc(C(F)(F)F)cc1)C(C#N)=C(N)O2` (configuration not stated), the Potency in test [4] was 21.3 µM (active). Also, the Potency entry in test [2] and in test [3] was “inactive” each time.

For the compound `CC[C@H]1OC(=O)C[C@@H](O)[C@H](C)[C@@H](O[C@@H]2O[C@H](C)[C@@H](O)[C@H](N(C)C)[C@H]2O)[C@@H](CCN2C[C@H](C)C[C@H](C)C2)C[C@@H](C)C(=O)/C=C/C(C)=C/[C@@H]1CO[C@@H]1O[C@H](C)[C@@H](O)[C@@H](OC)[C@H]1OC`, the Potency entry in test [4], in test [2] and in test [3] was “inactive” each time.

As for `O=C(CCCCc1ccc2ccccc2c1)C(F)(F)F`, in test [4], the Potency was 9.52 µM (active). The Potency entry in test [2] and in test [3] was “inactive” throughout.

Take `C=C(C)C(C)C1OC23CC4(CO2)C(CCC2C5(C)CCC(OC6OCC(O)C(OC7OC(CO)C(O)C(OC8OCC(O)C(O)C8O)C7O)C6OC6OC(CO)C(O)C6O)C(C)(C)C5CCC24C)C3C(C)(O)C1OC(C)=O` (configuration not stated): the activity change, negative = viability loss in test [2] is -26.7% [at 9.23 µM].
